Data on 2 compounds can be found in PubChem BioAssay (NCATS).

Each structure is given as a SMILES string. Records with an inconclusive call do not appear. Activity calls are given as the source filed them. Unless noted, the call rests on the fitted dose curve.

Experiment [1] is described as follows: Primary qHTS for inhibitors of nuclear receptor binding SET domain protein 2 (NSD2) in an isogenic RCH-ACV NSD2 p.E1099K mutant (9B) (AID 1645876; active means well fitted inhibition curve with a large enough effect; further: nearly all actives have a fitted effect of over 70% in size). The settings on record: RCH-ACV (leukaemia line) NSD2 E1099K (9B) viability, CellTiter-Glo, 72 h; series mostly up to 44.9 µM. For orientation: In qHTS, concentration-response curves come from the screen itself.
Experiment [2] can be described thus: qHTS drug screen for cell cycle checkpoint inhibitors in PARPi-resistant BRCA-mutant ovarian cancer cell lines. (AID 1963452). The settings on record: PEO1/OlaR viability, CellTiter-Glo luminescence, 96 h; for Z-AUC: stronger effect = lower value. The procedure, abridged:
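PEO1, PEO4 and PEO1/OlaR ovarian cancer cells, 600 per well, exposed 96 h at 37C to a dilution series. Viability read by CellTiter-Glo luminescence, normalized to DMSO and empty wells; activity summarized as Z-AUC.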
Potency means the concentration at half of the fitted maximal effect.

`COC(=O)[C@]12CCC(C)(C)C[C@H]1[C@H]1C(=O)C=C3[C@@]4(C)C=C(C#N)C(=O)C(C)(C)[C@@H]4CC[C@@]3(C)[C@]1(C)CC2`: the Potency in experiment [1] was 8.33 µM (active). For the same compound, the Z-AUC in experiment [2] (PEO1 parental Z-AUC) is -0.983; in experiment [2] (PEO4 Z-AUC), -1.45; in experiment [2], 0.111 (inactive).
In the case of `CC1(C)CC[C@]2(NC(=O)C(C)(F)F)CC[C@]3(C)[C@H](C(=O)C=C4[C@@]5(C)C=C(C#N)C(=O)C(C)(C)[C@@H]5CC[C@]43C)[C@@H]2C1`, the Potency in experiment [1] is 9.34 µM (active); in experiment [2], 1.38 µM (active). The Z-AUC in experiment [2] (PEO1 parental Z-AUC) was -1.7; in experiment [2] (PEO4 Z-AUC), -2.21.
